# In all, about 200,000 compounds went through this assay and about 360 (0.18%) were called active. Cut-off read from the data, not from the text of the source: active = inhibition above about 25%; inactive = the rest. For the sample, actives were picked, then their nearest neighbours and some compounds at random.
# Target: Toll-like receptor 4 (Homo sapiens) + Myeloid differentiation primary response protein MyD88 (Homo sapiens) (UniProt O00206+Q99836)
# Assay: inhibitors of TLR4-MyD88 association in cells, primary screen, cell-based, HeLa CL3-4, BLA complementation, FRET ratio (AID 861);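 note: 0% = vehicle and 100% = reference inhibitor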
# Details: HeLa CL3-4 TLR4/MyD88 BLA complementation, at 8.4 µM, active compounds read high
# Toll-like receptor 4 (Homo sapiens) + Myeloid differentiation primary response protein MyD88 (Homo sapiens), sequence (O00206 whole entry, looked up): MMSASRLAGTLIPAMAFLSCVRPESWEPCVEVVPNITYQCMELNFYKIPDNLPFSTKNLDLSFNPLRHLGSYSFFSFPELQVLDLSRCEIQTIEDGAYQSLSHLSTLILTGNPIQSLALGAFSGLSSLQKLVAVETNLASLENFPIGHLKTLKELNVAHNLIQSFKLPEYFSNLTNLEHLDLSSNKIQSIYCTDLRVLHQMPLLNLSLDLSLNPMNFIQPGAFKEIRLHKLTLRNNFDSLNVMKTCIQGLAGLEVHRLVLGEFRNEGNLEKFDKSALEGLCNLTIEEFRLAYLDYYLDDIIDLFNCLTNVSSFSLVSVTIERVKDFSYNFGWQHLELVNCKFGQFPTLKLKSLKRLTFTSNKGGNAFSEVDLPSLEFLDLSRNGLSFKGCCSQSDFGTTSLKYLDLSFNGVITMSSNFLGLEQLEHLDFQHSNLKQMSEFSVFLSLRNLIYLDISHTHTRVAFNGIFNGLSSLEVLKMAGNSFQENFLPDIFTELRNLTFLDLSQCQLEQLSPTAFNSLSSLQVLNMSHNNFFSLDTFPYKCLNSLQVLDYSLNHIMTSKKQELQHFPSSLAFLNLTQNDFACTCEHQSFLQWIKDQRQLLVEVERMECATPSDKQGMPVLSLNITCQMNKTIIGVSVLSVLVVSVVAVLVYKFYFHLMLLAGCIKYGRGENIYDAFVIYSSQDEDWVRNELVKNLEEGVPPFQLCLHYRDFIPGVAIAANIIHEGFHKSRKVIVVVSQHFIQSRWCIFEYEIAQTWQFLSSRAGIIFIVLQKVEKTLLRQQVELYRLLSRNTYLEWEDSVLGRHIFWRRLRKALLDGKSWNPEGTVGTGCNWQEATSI
# Toll-like receptor 4 (Homo sapiens) + Myeloid differentiation primary response protein MyD88 (Homo sapiens), sequence (Q99836 whole entry, looked up): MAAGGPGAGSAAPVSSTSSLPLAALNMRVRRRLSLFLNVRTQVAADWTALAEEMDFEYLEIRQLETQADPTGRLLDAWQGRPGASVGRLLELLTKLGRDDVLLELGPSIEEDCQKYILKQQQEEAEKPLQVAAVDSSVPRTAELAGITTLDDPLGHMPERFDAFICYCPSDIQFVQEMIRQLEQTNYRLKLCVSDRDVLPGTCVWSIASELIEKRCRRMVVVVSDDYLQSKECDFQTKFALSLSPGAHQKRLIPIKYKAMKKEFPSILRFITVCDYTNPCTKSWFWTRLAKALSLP
row,SMILES,inhibition
1,S=c1[nH]nc(-c2ccccc2)n1/N=C/c1c[nH]c2ccccc12,-1.22% (inactive)
2,Cc1cc(C)cc(OCC(=O)NCc2cc(C)nc3ccccc23)c1,8.6% (inactive)
3,O=C(CN1CCCCC1)Nc1ccccc1Cl,-3.05% (inactive)
4,O=C(/C=C/c1ccc(F)cc1)NCCNC(=O)/C=C/c1ccc(F)cc1,-2.71% (inactive)
5,CCOC(=O)Cc1csc(NC(=O)CSc2ccc(Br)cc2)n1,-6.41% (inactive)
6,O=C(c1ccc(F)cc1)c1cn(Cc2ccc(F)cc2)c2cc3c(cc2c1=O)OCCO3,-6.89% (inactive)
7,CC12CN(NC(=O)c3ccc(Cl)cc3)C3(C#N)CC1CCC23C (stereo not drawn),1.1% (inactive)
8,CCCn1c(=S)[nH]c2ccc(C(F)(F)F)cc21,-6.93% (inactive)
9,O=C(CCCOc1ccccc1)NCc1ccco1,9.17% (inactive)
10,COC(=O)Cc1cc(=O)n(-c2nc3ccccc3s2)[nH]1,25.2% (active)
11,O=[N+]([O-])c1ccc(N2CCN(CC(O)COc3ccccc3)CC2)cc1 (stereo not drawn),5.02% (inactive)
12,CC(=O)Nc1ccc(CN2CCN(Cc3ccc(F)c(F)c3)C(CCO)C2)cc1 (stereo not drawn),-0.85% (inactive)
13,CC1=NN(C(=O)CCc2ccccc2O)C(O)(C(F)(F)F)C1 (stereo not drawn),-5.78% (inactive)
14,CCN(CC)CCn1c(/N=C/c2cc(Br)ccc2O)nc2ccccc21,7.14% (inactive)
15,Cc1cc(-c2csc(N)n2)c(C)n1Cc1ccccc1,5.78% (inactive)
16,Cc1nccn1CCCNC(=O)CC1C(=O)NCCN1Cc1ccc(Cl)c(F)c1 (stereo not drawn),-15.6% (inactive)
17,COC(=O)c1nc2n(n1)C(c1ccc([N+](=O)[O-])cc1)C(C(=O)Nc1ccc(Cl)cc1)=C(C)N2 (stereo not drawn),4.62% (inactive)
18,CC(=O)Nc1ccc(NC(=O)COc2ccc(S(=O)(=O)NC(C)c3ccccc3)cc2)cc1 (stereo not drawn),-6.49% (inactive)
19,C[n+]1ccc(/C=C/c2c[nH]c3ccccc23)cc1,35.4% (active)
20,COc1ccccc1CC(=O)Nc1ccc(F)cc1F,-14.3% (inactive)
21,Cc1cccc2cc(CN(Cc3cccs3)C(=S)NCc3ccco3)c(=O)[nH]c12,6.03% (inactive)
22,COc1ccc(-c2[nH]ncc2/C=N/NC(=O)c2cc(Br)ccc2O)c(OC)c1,-5.73% (inactive)
23,CCNC(=O)N1c2ccccc2Sc2ccccc21,7.55% (inactive)
24,CN(C)CCCN1C(=O)CSC1c1ccc([N+](=O)[O-])cc1 (stereo not drawn),2.09% (inactive)

row,SMILES,inhibition
1,CCOc1cccc(/C=C/c2ccc3ccccc3n2)c1OC(C)=O,8.04% (inactive)
2,O=C(Nc1ccc(-n2ccnc2P(=O)(O)c2ccccc2)cc1)c1ccccc1Br,-8.07% (inactive)
3,CCO/C=C1\C(=O)N(c2ccc(OCC)cc2)C(=O)c2ccccc21,5.91% (inactive)
4,CSCCC(NS(=O)(=O)c1ccc2c(c1)oc(=O)n2C)C(=O)NC1CCCc2ccccc21 (stereo not drawn),7.47% (inactive)
5,CN(C)CCCCCN(C)Cc1cc2ccccc2o1,6.13% (inactive)
6,CC1CCN(C(=O)c2ccc(CSc3ccc(Cl)cc3)cc2)CC1,2.08% (inactive)
7,Cc1cccc(C(=O)Nc2ccccc2C(=O)NCc2cccnc2)c1,-0.85% (inactive)
8,COc1cccc(/C=C(/CC(=O)Nc2ccc(N3CCOCC3)cc2)c2nc3ccccc3s2)c1,5.83% (inactive)
9,CS(=O)(=O)N(Cc1ccccc1Cl)c1ccc(C(=O)NCc2cccnc2)cc1,-15.2% (inactive)
10,CCOC(=O)c1sc(NC(=O)CSc2nc(O)c(Cc3ccccc3)c(=O)[nH]2)nc1C,1.47% (inactive)
11,O=C(NNC(=S)Nc1ccccc1)c1cccc(S(=O)(=O)N2CCOCC2)c1,-2.25% (inactive)
12,CCn1c2ccccc2c2cc(NC(=O)C/C(C)=N/NC(=O)c3ccccc3N)ccc21,-6.09% (inactive)
13,O=C(NCCc1ccc(F)cc1)c1n[nH]c2ccccc12,-4.67% (inactive)
14,O=C(NC1CC1)C1CCCN(C(=O)NC2CCCCC2)C1 (stereo not drawn),5.9% (inactive)
15,Cn1nnnc1-c1cc(Cl)cc(Cl)c1,-10.5% (inactive)
16,O=C(CNC1CCCCC1)NCC1(c2ccccc2)CCCC1,-4.02% (inactive)
17,COc1cc(CN2CCNC(=O)C2CC(=O)NCCc2ncccc2C)cc(OC)c1 (stereo not drawn),-11.2% (inactive)
18,CN(C)c1ccc(C=NCCc2ccc(S(N)(=O)=O)cc2)cc1,-10.3% (inactive)
19,COC(=O)Cc1nc2ccccc2[nH]1,9.21% (inactive)
20,CCOC(=O)C1=C(CC)Nc2ccccc2N=C1N,-10.4% (inactive)
21,O=C(Cc1csc(Nc2nc(=S)[nH]c3ccccc23)n1)NCCCN1CCN(c2cccc(Cl)c2)CC1,-1.51% (inactive)
22,Cc1cc(C)n(CCNCc2c(C(=O)N3C[C@@H](C)O[C@@H](C)C3)nc3ccc(Cl)cn23)n1,-4.55% (inactive)
23,Cc1ccc(OCc2nnc(SC3CCc4ccccc4C3=O)n2C)cc1 (stereo not drawn),-13.3% (inactive)
24,COc1cccc(OC)c1C(=O)NC(=S)Nc1ccc(N2CCOCC2)c(Cl)c1,-0.95% (inactive)

row,SMILES,inhibition
1,Cc1ccc(C)c(NC(=O)CCC(=O)N/N=C2/CC(=O)CC(C)(C)C2)c1,6.45% (inactive)
2,Cc1ccccc1-n1cc(CNC(=O)CC2C(=O)NCCN2C/C=C/c2ccccc2)cn1 (stereo not drawn),-13.3% (inactive)
3,CCOc1ccc(C(C)=O)cc1COC(=O)c1cnc(Cl)c(Cl)c1,15.1% (inactive)
4,COc1ccccc1N1N=C(c2cccs2)CC1c1ccccc1 (stereo not drawn),44.4% (active)
5,CCCNC(=S)N1CCCC(c2nc3ccccc3[nH]2)C1 (stereo not drawn),-4.57% (inactive)
6,O=C(Nc1ccccc1Cl)c1ccc2nsnc2c1,7.26% (inactive)
7,O=C(COC(=O)Cc1ccc(F)cc1)Nc1cc(S(=O)(=O)N2CCOCC2)ccc1N1CCCC1,-6.48% (inactive)
8,Cc1cc(C)c2c(n1)sc1c(=O)n(-c3ccccc3)c(=O)[nH]c12,13.9% (inactive)
9,O=C(CSc1nnc(Nc2ccccc2)s1)Nc1cccnc1Cl,-6.41% (inactive)
10,CC1(c2ccccc2)CC(C)(C)N(C(=O)c2cc([N+](=O)[O-])cc([N+](=O)[O-])c2)c2ccccc21 (stereo not drawn),-16.2% (inactive)
11,Cc1nc2ccccc2n1CC(=O)N/N=C/c1cccs1,-1.34% (inactive)
12,COc1cc(OC)c(C(=O)Nc2ccccc2-c2ccccc2)cc1OC,-14% (inactive)
13,Cc1nn(Cc2ccc(Cl)cc2)c(Cl)c1/C=N/NC(=O)CNc1ccccc1F,-10.4% (inactive)
14,CC(=O)Nc1ccc(C(=O)CSc2nc3ccc(C)cc3[nH]2)cc1,5.15% (inactive)
15,COc1ccc(-c2onc(C)c2-c2ccc3c(c2)OCCO3)c(O)c1,1.48% (inactive)
16,O=C(NCc1ccc2c(c1)OCO2)c1ccc2c(c1)C(=O)N(CC1CCCO1)C2=O (stereo not drawn),16.9% (inactive)
17,O=C(Nc1ccccc1)O/N=C1\CCCCC1c1ccc([N+](=O)[O-])cc1[N+](=O)[O-] (stereo not drawn),5.14% (inactive)
18,CCN(CC)c1ccc2c(Nc3ccccc3)c(C=O)c(=O)oc2c1,6.79% (inactive)
19,Cn1cnnc1SCC(=O)Nc1ccc(N2CCOCC2)cc1,-8.28% (inactive)
20,CCCCCCn1c(CN2CCCCC2)nc2c1c(=O)n(C)c(=O)n2C,3.83% (inactive)
21,Cc1ccc2[nH]c(=O)c(CN3CCCCC3)c(-c3ccccc3)c2c1,16.6% (inactive)
22,COc1ccc(NC(=S)Nc2ccc(S(N)(=O)=O)cc2)c(C)c1,-9.09% (inactive)
23,COc1ccc(/C=C2/C(=O)OCc3cc(OC)c(OC)cc32)c(OC)c1,-8.99% (inactive)
24,Nc1cc(C(F)(F)F)ccc1N1CCOCC1,2.5% (inactive)

row,SMILES,inhibition
1,COCCNC(=O)NC(=O)COC(=O)C1(c2ccc(Cl)cc2)CC1,1.43% (inactive)
2,CSc1ccc(/C=N/N2CCN(Cc3ccccc3Cl)CC2)cc1,8.51% (inactive)
3,CSC(=S)N/N=C/c1c[nH]c2ccccc12,-16.8% (inactive)
4,CCOc1ccc(NC(=O)CN(C)CC(=O)NC(C)c2ccccc2)cc1OCC (stereo not drawn),-3.92% (inactive)
5,COCCCNC(=O)C1CCC(CNS(=O)(=O)c2ccc(OC)cc2)CC1 (stereo not drawn),3.23% (inactive)
6,Cc1ccccc1OCCOc1ccc([N+](=O)[O-])cc1/C=N/n1cnnc1,-17.5% (inactive)
7,COc1ccccc1-c1nc(SC)n[nH]1,-2.94% (inactive)
8,CC/S(CC1CC1(Cl)Cl)=N\S(=O)(=O)c1ccc(C)cc1 (stereo not drawn),-3.44% (inactive)
9,Cn1cc(CN2CCC(C(O)CCc3ccccc3)CC2)c(-c2ccccc2F)n1 (stereo not drawn),-13.8% (inactive)
10,CCOc1ccc(-c2n[nH]c(=S)n2/N=C/c2cc3c(cc2[N+](=O)[O-])OCO3)cc1,-2.5% (inactive)
11,O=C1Nc2ccccc2C12Nc1ccccc1S2 (stereo not drawn),-1.86% (inactive)
12,COc1cc(NC(=S)N2CCCC(C)C2)cc(OC)c1OC (stereo not drawn),6.42% (inactive)
13,CN(c1ccccc1)c1nc(N)c([N+](=O)[O-])c(NCc2ccco2)n1,-1.5% (inactive)
14,O=C(O)c1ccc2c(c1)C(=O)N(c1ccc(/C=C/C(=O)c3ccccc3)cc1)C2=O,-0.8% (inactive)
15,CCN(CC)S(=O)(=O)c1cc([N+](=O)[O-])ccc1N=Nc1c(O)n(C)c2ccccc12,6.59% (inactive)
16,O=C1CC(c2ccccc2)=NN1c1ccc([N+](=O)[O-])cc1,7.06% (inactive)
17,Cc1cccc(C)c1NC(=O)C1CCCN1C(=O)OC(C)(C)C (stereo not drawn),-1.58% (inactive)
18,COC(=O)c1cc(C)sc1NC(=O)CC1Nc2ccccc2NC1=O (stereo not drawn),5% (inactive)
19,CC(=O)c1ccc(N=C2SCCCN2C(=O)C2CCCCC2)cc1,0.78% (inactive)
20,CCc1cccc(NC(=O)CCC(=O)O)c1,-11% (inactive)
21,O=C(Nc1ccccc1Cc1ccccc1)c1ccc2c(c1)SC1=NS(=O)(=O)CCN12,14.2% (inactive)
